Source: PubChem BioAssay (Tox21)
Records with an inconclusive call do not appear. Entries that show only a call come without a potency. Activity calls are given as the source filed them. The call rests on the fitted dose curve.
Potency means the concentration at half of the fitted maximal effect.

The molecules below were run against Peroxisome proliferator-activated receptor delta (Homo sapiens) (UniProt Q03181) (assay: qHTS assay to identify small molecule agonists of the peroxisome proliferator-activated receptor delta (PPARd) signaling pathway (AID 743212)). Conditions: HEK293H PPARd-UAS-bla, beta-lactamase FRET ratio, 17 h; series mostly up to 62.6 µM.
Sequence of Peroxisome proliferator-activated receptor delta (Homo sapiens) (Q03181 whole entry, looked up): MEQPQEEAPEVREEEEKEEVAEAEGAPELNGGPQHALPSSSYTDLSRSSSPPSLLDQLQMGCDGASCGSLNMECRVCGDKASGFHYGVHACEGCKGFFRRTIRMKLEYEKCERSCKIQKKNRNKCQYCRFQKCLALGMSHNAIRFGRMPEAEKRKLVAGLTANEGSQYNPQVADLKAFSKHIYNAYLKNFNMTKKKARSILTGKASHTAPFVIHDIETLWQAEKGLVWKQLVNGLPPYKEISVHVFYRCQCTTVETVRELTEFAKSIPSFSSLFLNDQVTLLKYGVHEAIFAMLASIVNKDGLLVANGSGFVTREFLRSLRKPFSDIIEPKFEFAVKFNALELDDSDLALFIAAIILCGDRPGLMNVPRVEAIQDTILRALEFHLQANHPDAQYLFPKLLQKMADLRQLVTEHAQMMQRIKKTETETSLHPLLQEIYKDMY
Text: U.S. Tox21 Program National Center for Advancing Translational Sciences [NCATS] NIH Chemical Genomics Center [NCGC] U.S. Environmental Protection Agency [EPA] National Institutes of Environmental Health Sciences [NIEHS] National Toxicology Program [NTP] U.S. Food and Drug Administration [FDA] Tox21 Assay Overview: The peroxisome proliferator-activated receptors (PPARs) are lipid-activated transcription factors of the nuclear receptor superfamily with three distinct subtypes namely PPAR alpha, PPAR delta (PPARd) and PPAR gamma. All these subtypes heterodimerizes with Retinoid X receptor (RXR) and have different physiological functions. […] To identify the compounds that activate PPAR-delta signaling, GeneBLAzer PPAR delta UAS-bla HEK293H cell line (Invitrogen, Carlsbad, CA, USA) containing a beta-lactamase reporter gene under the control of an Upstream Activator Sequence (UAS) was used to screen the Tox21 compound library.
Tox21 Assay Protocol Summary: PPARd-bla cells were dispensed at 3000 cells/6uL/well in 1536-well black wall/clear bottom plates using a Multidrop Combi (Thermo Fisher Scientific, Waltham, MA) dispenser. After the assay plates were incubated at 37 C and 5% CO2 for 5 h, 23 nL of compounds dissolved in DMSO, positive controls or DMSO only was transferred to the assay plate by a Pintool station (Kalypsys, San Diego, CA). The assay plates were incubated at 37C for 17 h. After 1 uL of LiveBLAzerTM B/G FRET substrate was added using a Bioraptr Flying Reagent Dispenser (FRD) workstation (Beckman Coulter, Indianapolis, IN, USA), the plates were incubated at room temperature for 2 h, and fluorescence intensity was measured by an Envision plate reader (PerkinElmer, Shelton, CT).
With Cc1cccc2cccnc12 the Potency was “inactive”.
With Oc1cc(Cl)cc(Cl)c1Cl the Potency was “inactive”.
CCc1cccc(CC)c1NC(=O)CN(CC(=O)O)CC(=O)O was tested, and the Potency was “inactive”.
In the case of C#C[C@]1(O)CC[C@H]2[C@@H]3[C@H](C)CC4=C(CCC(=O)C4)[C@H]3CC[C@@]21C, the Potency is reported as “inactive”.
In the case of CCCCC/C=C\C/C=C\CCCCCCCC(=O)O, the Potency is reported as “inactive”.
In the case of ClCCl, the Potency is reported as “inactive”.
For CCN1C(=O)c2ccccc2C1Nc1ccc(OCCN2CCCCC2)cc1 (stereo not given), the Potency was “inactive”.
In the case of COc1c(C)c2c(c(O)c1C/C=C(\C)CCC(=O)OCCN1CCOCC1)C(=O)OC2, the Potency is reported as “inactive”.
In the case of O=C(O)c1cc(O)c2ccccc2c1O, the Potency is reported as “inactive”.
CC1(C)CCC[C@]2(C)[C@H]3CCO[C@]3(C)CC[C@@H]12 was tested, and the Potency was “inactive”.
With COc1cc2nc(N3CCN(C(=O)c4ccco4)CC3)nc(N)c2cc1OC the Potency was “inactive”.
With COC(=O)c1ccccc1C the Potency was “inactive”.
For CC1=Nc2ccccc2C1(C)C, the Potency was “inactive”.
With C[Si](Cl)(c1ccccc1)c1ccccc1 the Potency was “inactive”.
With Cc1cccc(C)c1NC(=O)c1ccc(N)cc1 the Potency was “inactive”.
With CCN(CC)c1ccc2c(-c3ccc(S(=O)(=O)O)cc3S(=O)(=O)[O-])c3ccc(=[N+](CC)CC)cc-3oc2c1 the Potency was “inactive”.
With C1CCC(SSC2CCCCC2)CC1 the Potency was “inactive”.
In the case of C=CCn1c(=O)n(CC=C)c(=O)n(CC=C)c1=O, the Potency is reported as “inactive”.
In the case of CCC(=O)OC(=O)CC, the Potency is reported as “inactive”.
For [Cu+], the Potency was “inactive”.
For O=[N+]([O-])c1ccc(O)cc1C(F)(F)F, the Potency was “inactive”.
In the case of C=CC(C)(CCC=C(C)C)OC=O (stereo not given), the Potency is reported as “inactive”.
With CCCC[P+](C)(CCCC)CCCC the Potency was “inactive”.
For COc1ccc(NC(=O)CC(C)=O)cc1, the Potency was “inactive”.
For Cc1c(N)cccc1C(F)(F)F, the Potency was “inactive”.
In the case of Cc1ccc(-c2ccccc2)cc1, the Potency is reported as “inactive”.
O=c1c(O)c(-c2ccc(O)cc2O)oc2cc(O)cc(O)c12 was tested, and the Potency was “inactive”.
COc1ccc(-c2coc3cc(O)ccc3c2=O)cc1 was tested, and the Potency was “inactive”.
In the case of NC(=O)c1cccc([N+](=O)[O-])c1, the Potency is reported as “inactive”.
In the case of C[C@H]1NCc2cc(-c3ccc4c(=O)c(C(=O)O)cn(C5CC5)c4c3OC(F)F)ccc21, the Potency is reported as “inactive”.
With CC(C)CCCCCOC(=O)CCS the Potency was “inactive”.
CC(C)Cn1cnc2c(N)nc3ccccc3c21 was tested, and the Potency was “inactive”.
For O=S(=O)(O)c1ccc(Nc2nc(Nc3ccc(/C=C/c4ccc(Nc5nc(Nc6ccc(S(=O)(=O)O)cc6)nc(N(CCO)CCO)n5)cc4S(=O)(=O)O)c(S(=O)(=O)O)c3)nc(N(CCO)CCO)n2)cc1, the Potency was 33.1 µM (active).
In the case of C=Cc1cccc(C)c1, the Potency is reported as “inactive”.
With Cc1cccc(C(=O)O)c1O the Potency was “inactive”.
With CCCCCCCCCCC[C@@H](C[C@@H]1OC(=O)[C@H]1CCCCCC)OC(=O)[C@H](CC(C)C)NC=O the Potency was “inactive”.
In the case of c1ccc(C(O[C@@H]2CCCN(CCc3ccc4c(c3)OCO4)C2)c2ccccc2)cc1, the Potency is reported as “inactive”.
For O[C@@H]([C@H](O)[C@H](O)CBr)[C@H](O)CBr, the Potency was “inactive”.
For CCCCCCCCCCOC(=O)c1ccccc1C(=O)OCCCCCCCC, the Potency was “inactive”.
O=C(O)c1cccc(C(F)(F)F)c1 was tested, and the Potency was “inactive”.
